Test results from the supplement of paper PMC10941209.
Values without a mark were called inactive.

Tested on: Toxoplasma gondii RH 2F1 tachyzoites (intracellular in HFF)
Assay: parasite survival relative to DMSO control; higher = less antiparasitic activity, active = 20 or less
Details: 1 µM; 72 h
Procedure, shortened: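 Intracellular Toxoplasma gondii RH-2F1 tachyzoites, which express β-galactosidase, were grown in HFF cells (5 × 10^3 cells/well, 96-well plates) infected with 5 × 10^3 parasites in D2 medium for 3 h, then treated with compound at 1 μM for 72 h at 37°C in 5% CO2. Cells were lysed for 15 min, then CPRG was added and absorbance read at 570 nm after 30 min. Survival is the signal as a percentage of DMSO-treated infected controls, from 2 or more biological replicates.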

SMILES | parasite survival
COc1cc(C(C)(C)CCCC(C)C)cc(OC)c1OC | 36.9%
O=C(Nc1ccc(Cl)c(C(F)(F)F)c1)C(CCCl)C(=O)Nc1ccc(Cl)c(C(F)(F)F)c1 | 15.6% (active)
CO[C@@]1(NC(=O)Cc2cccs2)C(=O)N2C(C(=O)O)=C(COC(N)=O)CS[C@@H]21 | 61.6%
Cc1c[nH]c(=O)nc1NCc1ccccc1 | 49.9%
O=C(/C=C\n1cnc(-c2cc(C(F)(F)F)cc(C(F)(F)F)c2)n1)NNc1ccccn1 | 4.89% (active)
COc1cc(NC(=O)CN2C(=O)NC(c3ccccc3)(c3ccccc3)C2=O)cc(OC)c1 | 49.2%
Fc1ccc2c(/C=C/c3cccnc3)c[nH]c2c1 | 29.1%
CCN1CCN(Cc2nc3ccc([N+](=O)[O-])cc3c(=O)n2-c2ccccc2F)CC1 | 59.6%
Cc1cc(C2CCCCC2)n(O)c(=O)c1 | 15.8% (active)
O=C(Nc1ccc(N2CCN(C(=O)c3ccccc3)CC2)cc1)c1ccc2c(c1)OCO2 | 46.9%
CCOc1ccc(C(=O)NCCc2ccccc2)cc1 | 60.8%
COc1cccc(N2CCN(C3=Nc4c(F)cccc4[C@H](CC(=O)O)N3c3cc(C(F)(F)F)ccc3OC)CC2)c1 | 41.2%
Oc1c(C(Nc2nc3ccccc3s2)c2ccc(OC(F)F)cc2)ccc2cccnc12 (stereo not given) | 4.28% (active)
CC[C@H](CO)Nc1nc(NCc2ccccc2)c2ncn(C(C)C)c2n1 | 87.1%
CCC[C@@H]1C[C@@H](C(=O)N[C@@H]([C@H]2O[C@H](SC)[C@H](O)[C@@H](O)[C@H]2O)[C@H](C)Cl)N(C)C1 | 16.1% (active)
Nc1nc(=O)c(Br)c(-c2ccccc2)[nH]1 | 75.4%
Nc1ccc(-c2nc3cc(C(F)(F)F)ccc3n2C23CC4CC(CC(C4)C2)C3)cc1 | 53%
O=c1ccc2ncc(=O)n3c2n1CC3CN1CCC(NCc2cc3c(cn2)OCCC3)CC1 (stereo not given) | 44.7%
COc1ccc(C2=CC(c3c(F)cccc3Cl)n3ncnc3N2)cc1 (stereo not given) | 71.5%
O=C(O)[C@H]1C2CCC(CC2)[C@@H]1Nc1nc(-c2c[nH]c3ncc(F)cc23)ncc1F | 44.8%
NC(=O)c1nccn([C@@H]2O[C@H](CO)[C@@H](O)[C@H]2O)c1=O | 59.3%
Cc1nc(N(C)C(=O)Cc2ccc(-c3ccccn3)cc2)sc1S(N)(=O)=O | 72.8%
COC(=O)Nc1nc2ccccc2[nH]1 | 53%
C[Si]1(C)CCN(Cc2cc(-c3ccc(Cl)cc3)n(-c3ccc(Cl)cc3)n2)CC1 | 13.7% (active)
CC[C@@H](CO)NCCN[C@@H](CC)CO | 55.4%
O[C@@](Cn1cnnn1)(c1ccc(F)cc1F)C(F)(F)c1ccc(-c2ccc(OCC(F)(F)F)cc2)cn1 | 28.8%
COc1ccc(NS(=O)(=O)c2ccc(Cl)s2)cn1 | 45.1%

SMILES | parasite survival
NC(=O)c1[nH]c2ccc(S(N)(=O)=O)cc2c1-c1ccccc1 | 72.1%
O=C(Cn1cnc2ccccc2c1=O)Nc1ccccc1 | 57.7%
Oc1ccc(NCc2ccccc2OCc2ccccc2)cc1 | 39.5%
C[C@H](c1cccc2ccccc12)N(C)Cc1ccccc1 | 44.4%
Cc1ncc([N+](=O)[O-])n1CC(O)CN1CCOCC1 (stereo not given) | 52.5%
C[C@@H](NC(=O)c1cccc(-c2cnc(-c3cc4ccccc4cn3)[nH]2)c1)c1ccc(F)cc1 | 11.6% (active)
CCCCc1ccc(C(=O)O)nc1 | 54.6%
CCCCOC(=O)Nc1cc2nc(C3CCCCC3)[nH]c2cc1N(CC)CC | 5.06% (active)
N#Cc1cc([N+](=O)[O-])ccc1Oc1ccccc1Cl | 69%
O=C(Nc1nnc(-c2ccc(Cl)cc2)o1)c1ccc(F)cc1 | 41.1%
CCCCc1ccc(-c2nc(C)c(C(=O)OC)s2)cc1 | 64%
Nc1ccc2oc(=O)ccc2c1I | 80.5%
CCc1ccc(C2CC(C(F)(F)F)n3ncc(C(=O)NCc4ccc(OC)cc4)c3N2)cc1 (stereo not given) | 25.4%
O=C(Nc1ncc(Cc2cccc3ccccc23)s1)C1CCCCC1 | 25.3%
OC(Cn1cncn1)(Cn1cncn1)c1ccc(F)cc1F | 46%
CC[C@H]1OC(=O)[C@H](C)[C@@H](O[C@H]2C[C@@](C)(OC)[C@@H](O)[C@H](C)O2)[C@H](C)[C@@H](O[C@@H]2O[C@H](C)C[C@H](N(C)C)[C@H]2O)[C@](C)(O)C[C@@H](C)C(=O)[C@H](C)[C@@H](O)[C@]1(C)O | 13.9% (active)
Cc1ccccc1NC(=O)Nc1cccc([N+](=O)[O-])c1 | 24.2%
COc1ccc(C)cc1NC(=O)c1ccc(S(=O)(=O)N2CCCCC2)cc1 | 60%
Cn1cc(NC(=O)c2cc(NC(=O)c3ccc(/C=C/c4cnc5ccccc5c4)cc3)cn2C)cc1C(=O)NCCN1CCOCC1 | 12.8% (active)
CN(C)c1[nH]c(=O)ncc1F | 36.6%
COc1ccc2nc(-c3ccccc3)cc(O)c2c1 | 6.87% (active)
Nc1nc(N)c2c(Sc3ccccc3)cccc2n1 | 11.4% (active)
Nc1cc(-c2nc3ccccc3[nH]2)n[nH]c1=O | 43%
N[C@H](CCC(=O)N[C@@H](Cc1c[nH]c2ccccc12)C(=O)O)C(=O)O | 84.2%
Nc1nc(Nc2ccc3nc(-c4ccc(F)cc4)cc(N)c3c2)cc(-c2ccccc2)n1 | 4.03% (active)
CCOc1ccc(/C=N/NC(=O)C2CC2c2ccc(C(C)(C)C)cc2)cc1OCC (stereo not given) | 51.6%
CN1c2ccc(Cl)cc2N(c2ccccc2)C(=O)c2cn(Cc3ccc(CN4CCOCC4)cc3)nc21 | 44%

SMILES | parasite survival
CNCC(=O)OCc1cccnc1N(C)C(=O)OC(C)[n+]1cnn(C[C@](O)(c2cc(F)ccc2F)[C@@H](C)c2nc(-c3ccc(C#N)cc3)cs2)c1 (stereo not given in full) | 35.6%
CC1(C)CC(NC(=O)C(=O)Nc2ccc(Cl)cc2)CC(C)(C)N1 | 69.9%
CN1CCN(Cc2ccc(-c3cnc4[nH]cc(-c5ccc6[nH]ccc6c5)c4c3)cc2)CC1 | 7.23% (active)
NC(=S)N/N=C/c1ncccc1N | 37.3%
Cc1nc2ccc(Oc3ccccc3)cc2c2c1CCN2CCc1ccccc1 | 8.56% (active)
NC[C@H]1O[C@H](O[C@H]2[C@H](O)[C@@H](O[C@H]3O[C@H](CO)[C@@H](O)[C@H](N)[C@H]3O)[C@H](N)C[C@@H]2N)[C@H](N)C[C@@H]1O | 48.9%
CC(=N)N1CC[C@H](SC2=C(C(=O)O)N3C(=O)[C@@H]([C@@H](C)O)[C@H]3C2)C1 | 53.7%
O=C(Nc1ccccc1)N(Cc1cc(Br)ccc1O)c1ccc(F)cc1 | 21.3%
COc1c(F)c(F)cc2c(=O)c(C(=O)O)cn(C3CC3)c12 | 63.8%
CNc1nc(=O)[nH]cc1F | 60.5%
Clc1cc2nc(C3CCNCC3)n(Cc3ccc(CNCCc4c[nH]cn4)cc3)c2cc1Cl | 66.5%
N=C(N)NCCCCC(=O)Nc1cc(C(F)(F)F)cc(NC(=O)c2cc(C(=O)Nc3cc(C(F)(F)F)cc(NC(=O)CCCCNC(=N)N)c3O[C@@H]3CCNC3)ncn2)c1O[C@@H]1CCNC1 | 58.7%
CCc1nc2ccc(Cl)cn2c1C(=O)NCc1ccc(N2CCC(c3ccc(OC(F)(F)F)cc3)CC2)cc1 | 28.9%
O=C(O)c1ccccc1Sc1ncnc2sc3c(c12)CCC3 | 44.2%
Cn1c2ccccc2c(=O)c2c(O)cccc21 | 49.5%
O=C(O)/C=C/C=C/c1cccc(Oc2cc(Cl)cc(Cl)c2)c1 | 36.2%
C=CCN(C(=O)OCc1ccc([N+](=O)[O-])cc1)C1CCN(CC[C@](C)(CN(C)S(=O)(=O)c2ccccc2)c2ccccc2)CC1 | 35.5%
CN(C(=O)C1(c2ccc(Cl)cc2)CCC1)c1ccccc1 | 83.6%
COc1ccc(SC(=O)N[C@H](CCC(=O)O)C(=O)O)cc1 | 56.2%
CCCCSc1nc(N)c2[nH]c(=O)c(=O)n(Cc3ccccc3)c2n1 | 26.1%
C[C@H]1CC[C@@]2(O)C(C)(C)[C@@H]3CC[C@@]2(C)[C@H]1C3 | 55.5%
CC(C)Nc1ncnc2c1cnn2-c1ccc(Cl)cc1 | 58.2%
O=C(Nc1cccc(C2=NCCN2)c1)c1ccc(-c2ccc(C(=O)Nc3cccc(C4=NCCN4)c3)cc2)cc1 | 22.1%
CCOC(=O)/C=C/[C@H](C[C@@H]1CCNC1=O)NC(=O)[C@@H](CC(=O)[C@@H](NC(=O)c1cc(C)on1)C(C)C)Cc1ccc(F)cc1 | 48.2%
O=C(Nc1ccccc1C(=O)O)c1cccc(Oc2ccccc2)c1 | 39.4%
O=C(NNC(=S)Nc1ccc(Cl)cc1)c1ccncc1 | 65%
